Source: PubChem BioAssay (Center for Chemical Genomics, University of Michigan)
The full list was thinned out, with hits kept by preference.
Dicer processing: human Dicer pre-microRNA cleavage inhibition. Q9UPY3. cat-ELCCA pre-miR-21 Dicer processing, chemiluminescence; active compounds read high. z-score at 25 µM. 47,000 compounds, 6% hits. AID 1347074; in the data active = z-score above about 3, passing the limit was not always enough;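 also: higher signal means more uncleaved substrate so more Dicer inhibition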
Target sequence (Q9UPY3 whole entry, looked up): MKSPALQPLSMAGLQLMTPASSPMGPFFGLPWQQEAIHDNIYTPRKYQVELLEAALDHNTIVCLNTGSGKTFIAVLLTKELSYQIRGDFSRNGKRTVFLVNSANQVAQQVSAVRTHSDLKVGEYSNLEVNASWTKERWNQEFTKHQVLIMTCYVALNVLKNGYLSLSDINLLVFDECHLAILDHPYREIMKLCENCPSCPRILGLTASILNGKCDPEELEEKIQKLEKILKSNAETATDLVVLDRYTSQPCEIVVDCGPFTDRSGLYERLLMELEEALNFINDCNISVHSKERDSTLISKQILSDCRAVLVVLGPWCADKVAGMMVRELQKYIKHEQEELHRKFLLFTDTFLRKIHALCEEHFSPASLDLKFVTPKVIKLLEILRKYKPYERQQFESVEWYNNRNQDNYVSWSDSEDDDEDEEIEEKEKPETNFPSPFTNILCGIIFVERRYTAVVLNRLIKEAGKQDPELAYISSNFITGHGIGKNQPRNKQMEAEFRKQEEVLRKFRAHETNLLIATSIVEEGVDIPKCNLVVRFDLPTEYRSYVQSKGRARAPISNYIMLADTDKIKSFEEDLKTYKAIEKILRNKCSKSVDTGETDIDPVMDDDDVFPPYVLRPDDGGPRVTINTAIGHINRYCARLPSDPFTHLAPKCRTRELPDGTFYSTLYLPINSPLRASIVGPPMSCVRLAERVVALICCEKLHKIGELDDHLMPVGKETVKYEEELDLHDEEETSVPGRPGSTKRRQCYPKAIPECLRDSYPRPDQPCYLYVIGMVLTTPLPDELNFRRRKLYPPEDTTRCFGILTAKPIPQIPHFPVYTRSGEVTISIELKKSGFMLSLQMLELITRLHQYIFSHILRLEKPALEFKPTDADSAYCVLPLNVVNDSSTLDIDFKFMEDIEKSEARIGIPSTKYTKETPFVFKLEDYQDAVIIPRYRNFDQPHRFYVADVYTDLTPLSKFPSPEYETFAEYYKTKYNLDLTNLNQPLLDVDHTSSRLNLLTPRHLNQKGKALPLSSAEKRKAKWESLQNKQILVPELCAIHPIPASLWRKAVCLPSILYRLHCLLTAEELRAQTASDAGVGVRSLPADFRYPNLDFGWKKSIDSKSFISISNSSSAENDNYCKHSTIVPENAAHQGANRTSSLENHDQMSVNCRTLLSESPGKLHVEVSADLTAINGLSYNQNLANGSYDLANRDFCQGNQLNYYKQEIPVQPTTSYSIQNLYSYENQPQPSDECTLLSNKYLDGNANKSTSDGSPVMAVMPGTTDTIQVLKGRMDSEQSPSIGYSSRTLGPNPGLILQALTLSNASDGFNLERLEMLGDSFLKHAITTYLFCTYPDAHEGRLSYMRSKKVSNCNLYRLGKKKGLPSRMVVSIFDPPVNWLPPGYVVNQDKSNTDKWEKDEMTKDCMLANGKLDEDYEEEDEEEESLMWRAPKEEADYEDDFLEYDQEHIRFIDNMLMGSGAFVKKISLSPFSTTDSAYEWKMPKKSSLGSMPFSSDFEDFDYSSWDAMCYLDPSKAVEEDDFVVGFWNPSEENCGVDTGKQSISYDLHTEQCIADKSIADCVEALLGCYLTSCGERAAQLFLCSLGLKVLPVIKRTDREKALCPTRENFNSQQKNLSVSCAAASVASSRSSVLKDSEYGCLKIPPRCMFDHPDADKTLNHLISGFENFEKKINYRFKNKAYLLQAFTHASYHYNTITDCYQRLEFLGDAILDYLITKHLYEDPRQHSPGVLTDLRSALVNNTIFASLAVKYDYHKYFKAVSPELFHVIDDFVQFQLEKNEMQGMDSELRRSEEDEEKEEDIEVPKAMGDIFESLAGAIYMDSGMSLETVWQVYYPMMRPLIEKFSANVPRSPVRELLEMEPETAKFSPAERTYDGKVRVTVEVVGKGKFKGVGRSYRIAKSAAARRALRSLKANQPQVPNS
A number is an active result.

Results for O=C1Nc2ccc(Br)cc2C12OCCCO2 ?
Dicer processing: inactive

What do the screens show for `COc1ccc(C(C)=O)cc1CSc1nnc(-c2ccc(C(F)(F)F)cc2)n1Cc1ccco1`?
Dicer processing: inactive

How did Cc1ccc(-c2c(C#N)c(N)nc3c2CC(C)CC3)o1 (stereo unspecified) do in these assays?
Dicer processing: inactive

What do the screens show for `COC(=O)c1c(-c2c(Cl)cccc2Cl)noc1/C=C/N(C)C`?
Dicer processing: inactive

What do the screens show for `COc1ccccc1C1C2=C(Nc3c1c(=O)[nH]c(=O)n3C)c1ccccc1C2=O` (stereo unspecified)?
Dicer processing: inactive

Results for O=C(O)c1ccc(Nc2nc(-c3cccnc3)cs2)cc1 ?
Dicer processing: 6.6

What do the screens show for `CCOC(=O)c1c(O)c2ccccc2[nH]c1=O`?
Dicer processing: inactive

What do the screens show for `O=C(O)c1csc(-c2ccccc2)c1Cc1ccccc1`?
Dicer processing: inactive

How did COC(=O)c1cc(/C=C(\C#N)S(=O)(=O)c2ccccc2)cn1C do in these assays?
Dicer processing: inactive

How did COc1cc(Cl)ccc1N/N=C(\C#N)C(N)=O do in these assays?
Dicer processing: 4.95

What do the screens show for `CCOC(=O)c1c(NC(=S)N2CCCCC2)sc2c1CCN(C(=O)OCC)C2`?
Dicer processing: inactive

Results for CCOC(=O)/C(C)=N/Nc1ccc(C)c(C)c1 ?
Dicer processing: inactive

Results for O=C(Nc1ccc(N2CCC(n3cccc3)CC2)cc1)c1ccccc1Cl ?
Dicer processing: inactive

What do the screens show for `O=C(O)c1ccccc1N1C(=O)C2C3c4ccccc4C(c4ccccc43)C2C1=O` (stereo unspecified)?
Dicer processing: 4.6

How did Cc1ccc(-c2nc(NC(=O)CSc3nnc(C)s3)ns2)cc1 do in these assays?
Dicer processing: inactive

How did O=S(=O)(c1ccccc1)N1CCSC1c1ccc(Br)cc1 (stereo unspecified) do in these assays?
Dicer processing: inactive

Results for COC(=O)/C=C1\SC(=Nc2ccc(C)c(Cl)c2)N(c2ccc(C)c(Cl)c2)C1=O ?
Dicer processing: inactive

How did CCN(CC)S(=O)(=O)c1cccc(-c2cn3ccc(C)cc3n2)c1 do in these assays?
Dicer processing: inactive

How did Cc1nc(-c2cccs2)sc1NC(=O)O/N=C(\N)c1ccc(Cl)cc1 do in these assays?
Dicer processing: inactive

What do the screens show for `Cc1cc(C)c(C(=O)CC(=O)c2ccccc2Cl)c(O)c1`?
Dicer processing: inactive

How did Cc1ccccc1Cn1c(SCc2nn[nH]n2)nc2c1c(=O)n(C)c(=O)n2C do in these assays?
Dicer processing: 3.5

How did Nc1ccc(Cl)c(-c2nc3cc(Cl)ccc3o2)c1 do in these assays?
Dicer processing: inactive

What do the screens show for `COc1ccc(-c2cc(=S)sc(N)c2C#N)cc1OC`?
Dicer processing: inactive

Results for Cn1c(=O)c(/C(N)=N/O)cn(-c2ccccc2)c1=O ?
Dicer processing: inactive

How did O=C(CN1C(=O)c2cccc3cccc1c23)N1CCN(c2ccc(F)cc2)CC1 do in these assays?
Dicer processing: inactive

Results for Cc1c(C)c(C)c(C(=O)c2ccc(Cl)cc2)c(C)c1C ?
Dicer processing: inactive

What do the screens show for `O=C(NCc1ccncc1)c1cc2n(n1)C(C(F)(F)F)CC(c1ccco1)N2` (stereo unspecified)?
Dicer processing: inactive

How did CC(=O)c1ccc(C#CC(C)(C)O)s1 do in these assays?
Dicer processing: inactive

What do the screens show for `c1ccc(Cc2noc(-c3ccccc3)n2)cc1`?
Dicer processing: inactive

How did COc1ccc(OC)c(NS(C)(=O)=O)c1 do in these assays?
Dicer processing: inactive

How did O/N=C/c1c(-c2ccc(Cl)cc2)[nH]c2ccccc12 do in these assays?
Dicer processing: 4.97

How did CCOc1cc(S(=O)(=O)n2ccnc2C(C)C)ccc1Br do in these assays?
Dicer processing: inactive

What do the screens show for `O=C(CN1CCN(c2nc3cc(Cl)ccc3s2)CC1)Nc1ccccc1`?
Dicer processing: inactive

What do the screens show for `CSC(C)c1ccn(S(=O)(=O)c2ccc(Cl)cc2)n1` (stereo unspecified)?
Dicer processing: inactive

What do the screens show for `O=C1CC(c2cccs2)CC2=C1C(c1ccc(Cl)c(F)c1)Nc1ccccc1N2` (stereo unspecified)?
Dicer processing: 4.2

How did CC1c2ccsc2CCN1S(=O)(=O)c1ccccc1 (stereo unspecified) do in these assays?
Dicer processing: 3

Results for COc1ccc(-c2csc(Nc3cccnc3)n2)cc1 ?
Dicer processing: inactive

Results for COC(=O)Cn1c(=O)oc2ccc(C)cc21 ?
Dicer processing: 3.7

What do the screens show for `CCCCSC1=C(C#N)C(=O)NC(c2ccc(O)cc2)S1` (stereo unspecified)?
Dicer processing: inactive

How did Oc1ccccc1-c1nc2ccccc2[nH]1 do in these assays?
Dicer processing: 3.18

What do the screens show for `COc1cccc(OC)c1C(=O)Nc1c(C)c(N2CCCC2)cc2c1C(C)(C)CC2(C)C`?
Dicer processing: inactive

How did CCOCCOC(=O)C1=C(C)NC2=C(C(=O)CC(C)(C)C2)C1c1ccc(C)o1 (stereo unspecified) do in these assays?
Dicer processing: inactive

What do the screens show for `Cc1ccc(-c2nc3ccc(N)cc3[nH]2)cc1`?
Dicer processing: 3.1

How did Clc1ccc(-c2csc(Nc3ccccc3)n2)cc1 do in these assays?
Dicer processing: inactive

How did COc1ccccc1NC1=C(C(=O)c2ccccc2)N(C)S(=O)(=O)c2ccccc21 do in these assays?
Dicer processing: inactive

What do the screens show for `Nc1ccc(-c2nc3c(Cl)c(N)ccc3[nH]2)cc1`?
Dicer processing: 3.4

How did CCOC(=O)Cc1nn(Cc2nc(C(=O)OCC)cs2)c(=O)c2ccccc12 do in these assays?
Dicer processing: inactive

How did c1cc2c(cc1-c1csc(-c3ccc4c(c3)OCCO4)n1)OCO2 do in these assays?
Dicer processing: inactive

What do the screens show for `CC(=O)Nc1ccc(NC(=O)c2nccnc2C(=O)O)cn1`?
Dicer processing: inactive

How did COC(=O)c1sc(N2C(=O)C(=O)/C(=C(/O)c3ccc(Cl)cc3)C2c2ccc(OC)cc2)nc1C (stereo unspecified) do in these assays?
Dicer processing: inactive

How did Cc1ccc2c(C(=O)O)cc(-c3cccc([N+](=O)[O-])c3)nc2c1 do in these assays?
Dicer processing: inactive

What do the screens show for `O=C(C1CCCCC1)N(c1ccc2oc(=O)sc2c1)S(=O)(=O)c1cccs1`?
Dicer processing: 3.72

Results for O=c1c2cnn(-c3ccccc3)c2nnn1/N=C/c1ccc([N+](=O)[O-])cc1 ?
Dicer processing: 3.28

Results for COc1ccc(-c2cc(C)nc3ncnn23)cc1 ?
Dicer processing: inactive

What do the screens show for `CCOC(=O)C1=C(C)NC2=C(C(=O)c3ccccc32)C1c1ccc(OC)cc1` (stereo unspecified)?
Dicer processing: 3.3

What do the screens show for `O=C(CSc1nnc2c(n1)[nH]c1ccccc12)Nc1ccc(Cl)cc1`?
Dicer processing: inactive

What do the screens show for `CCCCOC(=O)C(C)Oc1ccc2c(=O)c(-c3ccccc3)coc2c1` (stereo unspecified)?
Dicer processing: inactive

How did CCCCc1c(O)nc(SCCC(=O)O)[nH]c1=O do in these assays?
Dicer processing: inactive
